Results: PubChem BioAssay
A number with no mark means an inactive call. The rule behind the calls is not given here.

Test: blockers of DNA damage checkpoint Chk1 activation – imaging, HeLa, hydroxyurea, phospho-Chk1 nuclear intensity, primary screen (AID 1187); note: test concentration not given here
Settings: hydroxyurea-induced phospho-Chk1 immunofluorescence imaging, higher = more signal

SMILES	z-score
O=C1c2ccccc2[C@](Cc2ccccc2I)(C(=O)NCc2ccccc2)[C@H](c2ccc(CO)cc2)N1C1CCCCC1	-0.12
COc1ccc(C(O)C2C=CC3C(=O)N(C)C(=O)C3N2N2CCCCC2)cc1 (stereo not given)	-1.31
C=C1C2CC3C(=C4C(CO[C@@H]4[C@H]4CCCN4S(=O)(=O)c4ccccc4[N+](=O)[O-])C4C(=O)N(C)C(=O)C34)CC2C(=O)N1C (stereo not given in full)	0.645
COCCOC(=O)N1C(=O)[C@@]2(c3cc(C#CC4=CCCCC4)ccc31)[C@H](c1ccc(O)cc1)N1[C@H](c3ccccc3)[C@H](c3ccccc3)OC(=O)[C@H]1[C@@H]2C(=O)Nc1nc2ccccc2s1	0.125
C[C@H]1C2=C3C(CC[C@H]4C(OCc5ccc(F)cc5C(F)(F)F)OC[C@](C)([C@@H]34)N(C(=O)OC(C)(C)C)C2)C(CO)C1CO (stereo not given in full)	0.52
COCCOC(=O)N1C(=O)[C@@]2(c3cc(C#CC4(O)CCCCCC4)ccc31)[C@H](C(=O)N1CCCCCCC1)[C@H]1C(=O)O[C@H](c3ccccc3)[C@H](c3ccccc3)N1[C@@H]2c1ccc(OCCO)cc1	0.805
COCCOC(=O)N1C(=O)[C@@]2(c3cc(C#CC4(O)CCCCCC4)ccc31)[C@H](C(N)=O)[C@H]1C(=O)O[C@H](c3ccccc3)[C@H](c3ccccc3)N1[C@@H]2c1ccccc1OCCO	0.217
CC(=O)N1Cc2ccccc2C[C@]2(N=C(c3ccc(OCCCO)cc3)O[C@@H]2c2ccccc2)C1=O	-0.0442
O=C1OCC=C[C@H]2OC34C=CCN(c5ccc(Cl)cc5)C(=O)[C@H]3N(CCCCCO)C(=O)[C@@H]4[C@@H]12 (stereo not given in full)	-0.281
C=C(C(=O)CC[C@H](OC(=O)c1cccnc1)c1cccc(OCCO)c1)C(C)C	-0.453
CC(C)C(O)C1C=CC2C(=O)N(C)C(=O)C2N1N(c1ccccc1)c1ccccc1 (stereo not given)	0.0802
O=C1O[C@@H](c2ccccc2)[C@@H](c2ccccc2)N2[C@@H](c3ccc(O)cc3)[C@]3(C(=O)Nc4ccccc43)[C@@H](C(=O)Nc3nc4ccccc4s3)[C@H]12	-0.259
COC(=O)[C@@]1(Cc2ccc(OC)cc2)[C@H]2c3cc(C(=O)N(C)C)n(Cc4ccccc4)c3C[C@H]2CN1C(=O)c1ccccc1	-0.687
CC1CC/C=C\[C@H]2OC34C=CCN(CCN5CCOCC5)C(=O)[C@H]3N(CCO)C(=O)[C@@H]4C2C(=O)O1 (stereo not given in full)	0.139
COC(=O)[C@]1(CCS(=O)(=O)c2ccccc2)N=C(c2ccc(OCCCO)cc2)O[C@@H]1c1ccccc1CN=[N+]=[N-]	-0.574
CC(C)(C)OC(=O)CC[C@]1(C(=O)O)N=C(c2ccc(OCCCO)cc2)O[C@H]1c1ccccc1	-0.243
O=C1c2ccccc2[C@@]2(Cc3ccccc3N(C3CC3)C2=O)[C@H](c2ccc(CO)cc2)N1C1CCCCC1	0.349
COCCOC(=O)N1C(=O)[C@@]2(c3ccccc31)[C@H](c1ccc(OCCO)cc1)N1[C@H](c3ccccc3)[C@H](c3ccccc3)OC(=O)[C@H]1[C@@H]2C(=O)Nc1nc2ccccc2s1	-0.178

SMILES	z-score
[N-]=[N+]=Nc1ccccc1C[C@@]1(C(=O)O)N=C(c2ccc(OCCCO)cc2)O[C@@H]1c1ccccc1	0.149
CCCNC(=O)[C@@]1(c2ccc([N+](=O)[O-])cc2)CC(=O)N(C2CCCCC2)[C@@H]1c1ccc(CO)cc1I	0.329
COc1ccc([Si](C)(C)[C@H]2[C@H](CCn3cc([C@H](O)c4ccccc4)nn3)O[C@@]3(C(=O)N(Cc4ccc(N5CCOC5=O)cc4)c4ccccc43)[C@@H]2C)cc1	-0.0848
COCCCNC(=O)[C@@]1(Sc2ccc(C)cc2)CC(=O)N(Cc2cc(C(F)(F)F)cc(C(F)(F)F)c2)[C@@H]1c1ccc(CO)cc1	0.0411
C=CCC(OC(C)=O)[C@@H]1[C@@H](N(Cc2cc3ccccc3o2)C(=O)Cc2ccc(F)cc2)c2cc(OCCCO)ccc2N1C(=O)c1ccc2ccccc2n1 (stereo not given in full)	0.636
CCCCC(=C=CC[C@@H](O)c1ccc(OCCO)cc1)C[C@@H](O)COCc1ccccc1	0.737
O=C1O[C@@H](c2ccccc2)[C@@H](c2ccccc2)N2[C@@H](c3ccc(O)cc3)[C@]3(C(=O)Nc4ccc(C#CCCO)cc43)[C@@H](C(=O)NC[C@H](O)c3ccccc3)[C@H]12	-0.46
[N-]=[N+]=Nc1ccccc1[C@@H]1OC(c2ccc(OCCCO)cc2)=N[C@]1(CCS(=O)(=O)c1ccccc1)C(=O)NCCN1CCOCC1	0.222
COCCCNC(=O)[C@@H]1c2ccccc2C(=O)N(Cc2ccccc2C(F)(F)F)[C@H]1c1ccc(CO)cc1	-0.593
NC(=O)N1C(=O)C2C(C1=O)C1C=C(CCCO)C2C(c2cccs2)N1Cc1cc2c(cc1Br)OCO2 (stereo not given)	0.509
CCOC(=O)C[C@H]1[C@H](OC(=O)c2ccccc2-c2ccccc2)[C@@H](NC(=O)CC(C)C)c2cc(OCCCO)ccc2N1C(=O)c1ccc2ccccc2n1	-0.537
CN1C(=O)C2C=CC(C(O)C3CCCCC3)N(N3CCCCC3)C2C1=O (stereo not given)	0.332
CO[C@H]1O[C@H](CO)[C@@H](OC(=O)Nc2ccc(C(F)(F)F)cc2)[C@H](OC(=O)Nc2ccc3c(c2)OCO3)[C@H]1OC(=O)Nc1ccc2c(c1)OCO2	-0.559
NCCCCCCNC(=O)[C@@H]1C[C@@H]2C(=O)N3CCC[C@H]3C(=O)N2[C@@H]1c1ccc(O)cc1	0.289
COC(=O)C(CC#Cc1ccc2c(c1)[C@]1(C(=O)N2)[C@H](C(=O)O)[C@H]2C(=O)O[C@H](c3ccccc3)[C@H](c3ccccc3)N2[C@@H]1c1ccccc1OCCO)C(=O)OC	-0.674
CCOC(=O)[C@H]1C/C=C/C[C@H](C(=O)OCC)C(=O)O[C@H]2[C@@H](OC)O[C@H](CO)[C@@H](OC(=O)CCc3ccccc3)[C@@H]2OC1=O	-0.23
C[C@]12C(=O)N(CCCCCCO)[C@@H]3C(=O)N(c4ccc(Cl)cc4)CC=CC31O[C@@H]1/C=C\CCCOC(=O)C12 (stereo not given in full)	0.264
